{
  "source": "PubChem BioAssay AID1508600",
  "about": "(Functional Genomics Laboratory (NCATS/FGL), 2020)",
  "note": "The whole screen tested about 53,000 sequences, of which about 3,700 (7%) were called active.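 How the source made its calls: active means gene knockdowns whose robust z-score for IL-1 alpha signal is at least 2 or at most -2, so actives lie on both sides; inactive means the rest.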 Only a selection was taken, and actives are over-represented in it overall.",
  "data": [
    {"test": "Components of the Cytosolic LPS Sensing Pathway: Gene Identification via Genome-wide siRNA Screen;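 further: robust z of the log signal after scaling to non-targeting control siRNA wells of the plate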", "settings": "RAW264.7 macrophages, IL-1a HTRF, actives lie on both sides, screened at 100 nM (by protocol), cells primed 5 h with Pam3CSK4 first", "procedure,_shortened": "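Three distinct siRNAs per gene were tested singly at 100 nM in RAW264.7 macrophages. Following Pam3CSK4 priming and 24 hour LipidA transfection, IL-1a secretion was read by HTRF.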", "values": [
      {"sequence": "GGACUUUUGGCACUCUUAUTT against Snx10", "z-score": "0.127 (inactive)"},
      {"sequence": "GGAAGCAGGGCAGCUUAUUTT against Hbq1a", "z-score": "-2.22 (active)"},
      {"sequence": "GGGCAACCUGGUUACACAUTT against Zfp637", "z-score": "1.25 (inactive)"},
      {"sequence": "GGAGAAGAGCCUUCUCAAGTT against Srsf4", "z-score": "2.05 (active)"},
      {"sequence": "GGACCUGAACACAGCUACUTT against Stoml1", "z-score": "1.04 (inactive)"},
      {"sequence": "CCGUUGGAUACUGUAGUUCTT against Gpr152", "z-score": "0.023 (inactive)"},
      {"sequence": "GGAAUAAUCCCAGAAUCAGTT against Stard6", "z-score": "0.0758 (inactive)"},
      {"sequence": "GGUCUUUAUCUACCAUGGGTT against Itga7", "z-score": "-1.29 (inactive)"},
      {"sequence": "GGGAAGGGAUCCUAUAUUUTT against Lsm12", "z-score": "0.158 (inactive)"},
      {"sequence": "GGACCUUCCUACGAGAAAATT against Tm2d2", "z-score": "0.0894 (inactive)"},
      {"sequence": "CCUGAUAUUCAUGACCAAATT against Wasf2", "z-score": "-0.0177 (inactive)"},
      {"sequence": "GGACGUGCUCAAGUUCAUCTT against Ift172", "z-score": "0.519 (inactive)"},
      {"sequence": "GGCAUUGCUGGACUUUGAATT against Mvp", "z-score": "-1.71 (inactive)"},
      {"sequence": "GGAGAUGAUACAUAAUCUATT against Psmd12", "z-score": "-0.0292 (inactive)"},
      {"sequence": "GGAGGUUACAUAACAGGUGTT against Itsn2", "z-score": "1.86 (inactive)"},
      {"sequence": "GGAGAGCUGGAACAAUAGCTT against Bcl2l2", "z-score": "2.26 (active)"},
      {"sequence": "GGCAUUAUCGUGGUUGGCATT against Ntpcr", "z-score": "-1.97 (inactive)"},
      {"sequence": "GGAUCUCUAUAGCAUCGUGTT against Col18a1", "z-score": "0.249 (inactive)"},
      {"sequence": "GGUUUAUGAGCUCUACGCCTT against Tmem11", "z-score": "-0.843 (inactive)"},
      {"sequence": "AGACUGGGUUGUGAAGAUATT against 4930563M21Rik", "z-score": "-1.68 (inactive)"},
      {"sequence": "GGAUGUGACAUGAAUCCUGTT against Ankle1", "z-score": "-0.49 (inactive)"},
      {"sequence": "GGCAGAAGAGUGGUACUUUTT against Fyn", "z-score": "-1.63 (inactive)"},
      {"sequence": "GCGAAGGAAUUUAAGGACCTT against Tmod1", "z-score": "0.836 (inactive)"},
      {"sequence": "GGGCAAAGGGAGUGACAAATT against Skp2", "z-score": "-1.95 (inactive)"},
      {"sequence": "GGACGAAAUCUUGUCUGAUTT against Atg4b", "z-score": "2.59 (active)"},
      {"sequence": "GGAUCAAUGAUACAACUGATT against Il1r1", "z-score": "-0.976 (inactive)"},
      {"sequence": "GGAAAGAAGAACCAAGCUCTT against Med6", "z-score": "-1.01 (inactive)"},
      {"sequence": "GGAGGUAUUUACCAAAGAUTT against Acer2", "z-score": "0.453 (inactive)"},
      {"sequence": "GCUCUGUUAAGGAAGAACATT against Safb2", "z-score": "2.02 (active)"},
      {"sequence": "GGAAUUCUUCAUCCAUGGATT against Olfr570", "z-score": "-2.66 (active)"},
      {"sequence": "GGCUGUAUGCUCAGACUGATT against Olfr147", "z-score": "-1.25 (inactive)"},
      {"sequence": "GGGAGACGGCGAGGUUUUATT against Arl6ip4", "z-score": "2.89 (active)"},
      {"sequence": "GCUGGGCUUCAACGAUUACTT against Efna4", "z-score": "1.3 (inactive)"},
      {"sequence": "GGACCACUCUGAAUAAGACTT against Ttc12", "z-score": "-1.3 (inactive)"},
      {"sequence": "CGAUGACGGGAAAUAAUUUTT against Snx4", "z-score": "-0.663 (inactive)"},
      {"sequence": "GGAAAACUGCGUUUGGAAATT against Neil3", "z-score": "0.387 (inactive)"},
      {"sequence": "GCUAAUCCCAUCUCGUCCUTT against 3110009E18Rik", "z-score": "1.15 (inactive)"},
      {"sequence": "GGAUAACUGCUUCAUUUCCTT against Agbl1", "z-score": "0.62 (inactive)"},
      {"sequence": "GGUGCUGAAUUUGAUCAAGTT against Rpa2", "z-score": "1.83 (inactive)"},
      {"sequence": "GGCGUACGUAGACAAGUACTT against Scaf11", "z-score": "-2.23 (active)"},
      {"sequence": "GGAAAUUGGGACUCACAUCTT against Trappc13", "z-score": "-0.0912 (inactive)"},
      {"sequence": "GGUCGUAAAAAUUGAAAUCTT against Lhcgr", "z-score": "0.169 (inactive)"},
      {"sequence": "CGGCAUUCAGAUUGUCUCUTT against Nup210", "z-score": "-1.22 (inactive)"},
      {"sequence": "GCUUAUUGAACUAUUGUUGTT against Trpc4", "z-score": "3.72 (active)"},
      {"sequence": "GCAUCCUGAGCAGUGAUAUTT against Taar7b", "z-score": "-1.75 (inactive)"},
      {"sequence": "GGAGAAAAGCAAUAAUGAATT against Klf12", "z-score": "-1.07 (inactive)"},
      {"sequence": "CGUUAGCUGUUAUGAUCUATT against Cept1", "z-score": "0.203 (inactive)"},
      {"sequence": "GGACAGAGUUUUCAUUUUGTT against Rptn", "z-score": "-1.51 (inactive)"},
      {"sequence": "GGUCUUGCUAUUUGUGAUATT against Olfr1294", "z-score": "0.617 (inactive)"},
      {"sequence": "GGGAAAGUGUGUAAUAAAUTT against Egflam", "z-score": "-0.774 (inactive)"},
      {"sequence": "UGAGUUGUUUCCAGCUAAATT against Uts2b", "z-score": "-0.506 (inactive)"},
      {"sequence": "GGAAGCAUGCAAUGAUAUUTT against 4933431E20Rik", "z-score": "-2.31 (active)"},
      {"sequence": "GGCGGUCAAGGGAAAAACATT against Tcf7", "z-score": "2.19 (active)"},
      {"sequence": "GCUGUACCACAACUAGUCATT against Cdc7", "z-score": "0.977 (inactive)"},
      {"sequence": "CCCAAAUAACAGAGAAAUGTT against St8sia6", "z-score": "0.818 (inactive)"},
      {"sequence": "GCUGUUAGACCUCUUGAUUTT against Olfr1164", "z-score": "0.0632 (inactive)"},
      {"sequence": "CCCAGGCUAUUUCAACAAUTT against Arhgef11", "z-score": "-1.24 (inactive)"},
      {"sequence": "GCAGAAAGCAACACGCCCUTT against Pramel20", "z-score": "0.631 (inactive)"},
      {"sequence": "GGGAAAUCUAUUUUUGUGATT against Mob3c", "z-score": "-1.77 (inactive)"},
      {"sequence": "GGAUUUCAGAAAGUGGCCUTT against Acad8", "z-score": "-1.22 (inactive)"},
      {"sequence": "GCCCGUGUGUAAGUGCAAATT against Wfikkn2", "z-score": "2.25 (active)"},
      {"sequence": "GGUGGUACGCAGACUAAAUTT against Ulk1", "z-score": "2.94 (active)"},
      {"sequence": "CCAGUUCCGGUCAGAUUAUTT against Gnal", "z-score": "-1.55 (inactive)"},
      {"sequence": "GGAAACACAAGUUCUAGGUTT against Gpx3", "z-score": "0.735 (inactive)"},
      {"sequence": "GCUCCUCACUUAUUGCCCATT against Zfp354b", "z-score": "-0.0805 (inactive)"},
      {"sequence": "GGCCAUGGUUAAACCAUAUTT against Pdcl2", "z-score": "0.791 (inactive)"},
      {"sequence": "CGUGCAAGCAGUGAUUUUGTT against Smpx", "z-score": "-1.33 (inactive)"},
      {"sequence": "GGGACCAGAACAAAGUGGUTT against Olfr487", "z-score": "0.474 (inactive)"}
    ]}
  ]
}
